Experimental data from PubChem BioAssay (NCI).
The panel holds about 83,000 compounds, 20% with a hit somewhere; the sample as a whole holds those more often.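 96-well plates, one dose, 48 hours. Percent growth reported; active if below 10.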 The source made the active and inactive calls.

System: T-47D breast
Experiment: NCI-60 one-dose screen, 48 h (100 = growth as untreated, 0 = no growth, -100 = all killed)
Settings: 10 µM unless noted

Question: `CCOC(=O)C1=C(C)NC(SCc2nnc(-c3ccc(Cl)cc3)o2)=NC1c1ccc(Cl)cc1` (stereo unspecified) was tested. Which growth did it give?
Answer: 49.9% (inactive)

Question: Which growth does the source give for `O=Cc1ccc2nc(C(Cl)(Cl)Cl)ccc2c1` here?
Answer: 97.6% (inactive)

Question: With `CCCc1n(Cc2ccc3ccccc3c2)c2ccccc2[n+]1Cc1ccc2ccccc2c1` as the molecule, how does the growth read?
Answer: -9.39% (active)

Question: For `CC(CN1CCN(CCOCCO)CC1)CN1c2ccccc2Sc2ccc(Cl)cc21` (stereo unspecified), which growth is on record?
Answer: 62.7% (inactive)

Question: For `Clc1ccc(Nc2ncnc3c2sc2ncccc23)c(Cl)c1`, which growth is on record?
Answer: 36.7% (inactive)

Question: For `COc1ccc(/C=C(/C(=O)N2CCN(c3ccccc3)CC2)c2cc(OC)c(OC)c(OC)c2)cc1O`, which growth is on record?
Answer: 68.4% (inactive)

Question: For `C#CCNC(=S)N/N=C(\C)c1ccccn1`, which growth is on record?
Answer: 24.1% (inactive)

Question: With `CC(C)NC(=O)OCC#CCOC(=O)NC(C)C` as the molecule, how does the growth read?
Answer: 99.2% (inactive)

Question: Which growth does the source give for `Cc1cc(C)c2c(n1)sc1c(Nc3ccc(Cl)cc3Cl)ncnc12` here?
Answer: 36.8% (inactive)

Question: `CCCCn1cnc(-c2cc(-c3ccccc3)cc(C(F)(F)F)c2)n1` was tested. Which growth did it give?
Answer: 93.7% (inactive)

Question: How did the growth turn out when `O=C1c2ccccc2C(=O)c2c1oc1ccc3ccccc3c21` was run?
Answer: 23.5% (inactive)

Question: With `COC1=CC(c2ccc[nH]2)=N/C1=C\c1[nH]c(C)c(C(=O)CCCCCCCCC(=O)O[C@H]2CC[C@H]3C4CCc5cc(O)ccc5C4CC[C@]23C)c1C` (stereo partly specified) as the molecule, how does the growth read?
Answer: 29.8% (inactive)

Question: `CCSc1ccc([C@@H]2[C@@H](N)C(=O)N2c2cc(OC)c(OC)c(OC)c2)cc1` was tested. Which growth did it give?
Answer: 60.3% (inactive)

Question: How did the growth turn out when `COc1ccc2[nH]cc(C(c3ccc(Cl)cc3)N3CCCC3)c2c1` (stereo unspecified) was run?
Answer: 74% (inactive)

Question: How did the growth turn out when `Oc1[nH]c2ccc(Cl)cc2c1/C=c1/ccc2c(c1)N=C(c1ccc(F)cc1)N=2` was run?
Answer: 62.6% (inactive)

Question: How did the growth turn out when `COc1cc(-c2csc(NC(=O)Nc3cccc(C(F)(F)F)c3)n2)cc(OC)c1OC` was run?
Answer: 7.61% (active)

Question: `O=C(Cc1ccc(Nc2ccnc(C(F)(F)F)c2)cc1)N/N=C/c1ccccc1O` was tested. Which growth did it give?
Answer: 18.4% (inactive)

Question: How did the growth turn out when `COc1ccc2nc(C)cc(Nc3ccccc3O)c2c1` was run?
Answer: 44% (inactive)

Question: With `C[C@]12CCc3nc(Nc4ccc(O)cc4)sc3C1=CC[C@@H]1[C@@H]2CC[C@]2(C)/C(=N/NC(N)=S)CC[C@@H]12` as the molecule, how does the growth read?
Answer: -31.6% (active)

Question: With `CN(C)CCOc1nc2c3cccnc3cc(-c3cccc(Cl)c3)c2c2ncccc12` as the molecule, how does the growth read?
Answer: 20.1% (inactive)

Question: How did the growth turn out when `Oc1[nH]c2ccccc2c1/C=c1/ccc2c(c1)N=C(c1ccc(C(F)(F)F)cc1)N=2` was run?
Answer: 35.1% (inactive)

Question: With `COc1ccc(/C(=C\c2ccc3c(c2)OCO3)C(=O)Nc2nc3ccc(F)cc3s2)cc1OC` as the molecule, how does the growth read?
Answer: 101% (inactive)

Question: Which growth does the source give for `O=C(Nc1ccccc1Cl)Oc1ccc2ccccc2c1` here?
Answer: 88.5% (inactive)

Question: `Nc1nc2c(c3ncccc13)C(c1ccccc1)Cc1ncccc1-2` (stereo unspecified) was tested. Which growth did it give?
Answer: 71.1% (inactive)

Question: For `COc1ccccc1NC(=O)OCC12COCN1COC2`, which growth is on record?
Answer: 102% (inactive)

Question: How did the growth turn out when `COc1cc2c(cc1C)NC(=O)/C2=C\c1c[nH]c2ccccc12` was run?
Answer: 65.8% (inactive)

Question: With `C=C(C)[C@@H]1CC[C@]2(C)[C@H](CC=C3[C@@H]4C[C@](C)(C(=O)N5CCN(C)CC5)CC[C@]4(C)CC[C@]32C)[C@@]1(C)CCC#N` as the molecule, how does the growth read?
Answer: 42.4% (inactive)

Question: With `COc1ccc(NC(=O)/C=C/c2ccc(Cl)c(Cl)c2)cn1` as the molecule, how does the growth read?
Answer: 71% (inactive)

Question: How did the growth turn out when `CC(C)c1[nH]ncc1-c1nc2ccc3[nH]ncc3c2c2c1CCCC2` was run?
Answer: 46.8% (inactive)

Question: For `COc1ccc(NC(=O)c2ccc(C(F)(F)F)nc2Nc2ccc(Cl)cc2C)cc1Cl`, which growth is on record?
Answer: 21.8% (inactive)

Question: Which growth does the source give for `NCCCOc1cc2ccccc2cc1C(=O)NCCCOc1cc2ccccc2cc1C(=O)Nc1ccc(Cl)cc1O` here?
Answer: -67.6% (active)

Question: `C/C=C(\C)C(C(=O)NC1CCCCC1)N(C(=O)C1CCc2cc(F)ccc2O1)c1ccc([N+](=O)[O-])cc1` (stereo unspecified) was tested. Which growth did it give?
Answer: 88.1% (inactive)

Question: Which growth does the source give for `O=C(Cn1nncc1CN1C(=O)CSC1=O)Nc1ccc(F)cc1` here?
Answer: 97.8% (inactive)

Question: `CCC(C)C1NC(=O)c2nc(oc2-c2ccccc2)-c2csc(n2)-c2csc(n2)-c2nc(oc2C)-c2coc(n2)CNC(=O)C(C(C)CC)NC1=O` (stereo unspecified) was tested. Which growth did it give?
Answer: -62.5% (active)

Question: Which growth does the source give for `C=CCn1c(C)nc2cc(Nc3nc(N4CCCC4)nc4nc[nH]c34)ccc21` here?
Answer: 45% (inactive)

Question: How did the growth turn out when `Clc1ccc(Nc2ncnc3c2sc2ncccc23)cc1` was run?
Answer: 33.5% (inactive)

Question: For `Cc1ccc(NC(=O)c2nc(S(C)(=O)=O)oc2-c2ccc(F)cc2)cc1Nc1ccc2ncn(C)c(=O)c2c1`, which growth is on record?
Answer: -9.98% (active)

Question: `CCCCNCC(O)c1cc(-c2ccc(C(F)(F)F)cc2)nc(-c2ccc(C(F)(F)F)cc2)c1` (stereo unspecified) was tested. Which growth did it give?
Answer: -80.3% (active)

System: BT-549 breast
Experiment: as above
Settings: 10 µM unless noted

Question: For `CCOC(=O)C1=C(C)NC(SCc2nnc(-c3ccc(Cl)cc3)o2)=NC1c1ccc(Cl)cc1` (stereo unspecified), which growth is on record?
Answer: 75.3% (inactive)

Question: Which growth does the source give for `O=Cc1ccc2nc(C(Cl)(Cl)Cl)ccc2c1` here?
Answer: 95.9% (inactive)

Question: Which growth does the source give for `CCCc1n(Cc2ccc3ccccc3c2)c2ccccc2[n+]1Cc1ccc2ccccc2c1` here?
Answer: -76.6% (active)

Question: Which growth does the source give for `CC(CN1CCN(CCOCCO)CC1)CN1c2ccccc2Sc2ccc(Cl)cc21` (stereo unspecified) here?
Answer: 79.1% (inactive)

Question: Which growth does the source give for `Clc1ccc(Nc2ncnc3c2sc2ncccc23)c(Cl)c1` here?
Answer: 44.6% (inactive)

Question: Which growth does the source give for `COc1ccc(/C=C(/C(=O)N2CCN(c3ccccc3)CC2)c2cc(OC)c(OC)c(OC)c2)cc1O` here?
Answer: 8.46% (active)

Question: Which growth does the source give for `C#CCNC(=S)N/N=C(\C)c1ccccn1` here?
Answer: -2.53% (active)

Question: `CC(C)NC(=O)OCC#CCOC(=O)NC(C)C` was tested. Which growth did it give?
Answer: 95.7% (inactive)

Question: With `Cc1cc(C)c2c(n1)sc1c(Nc3ccc(Cl)cc3Cl)ncnc12` as the molecule, how does the growth read?
Answer: 44% (inactive)

Question: With `CCCCn1cnc(-c2cc(-c3ccccc3)cc(C(F)(F)F)c2)n1` as the molecule, how does the growth read?
Answer: 100% (inactive)

Question: `O=C1c2ccccc2C(=O)c2c1oc1ccc3ccccc3c21` was tested. Which growth did it give?
Answer: 70.2% (inactive)

Question: Which growth does the source give for `COC1=CC(c2ccc[nH]2)=N/C1=C\c1[nH]c(C)c(C(=O)CCCCCCCCC(=O)O[C@H]2CC[C@H]3C4CCc5cc(O)ccc5C4CC[C@]23C)c1C` (stereo partly specified) here?
Answer: 38.3% (inactive)

Question: How did the growth turn out when `CCSc1ccc([C@@H]2[C@@H](N)C(=O)N2c2cc(OC)c(OC)c(OC)c2)cc1` was run?
Answer: 32.7% (inactive)

Question: With `COc1ccc2[nH]cc(C(c3ccc(Cl)cc3)N3CCCC3)c2c1` (stereo unspecified) as the molecule, how does the growth read?
Answer: 65.9% (inactive)

Question: For `Oc1[nH]c2ccc(Cl)cc2c1/C=c1/ccc2c(c1)N=C(c1ccc(F)cc1)N=2`, which growth is on record?
Answer: 27.8% (inactive)

Question: Which growth does the source give for `COc1cc(-c2csc(NC(=O)Nc3cccc(C(F)(F)F)c3)n2)cc(OC)c1OC` here?
Answer: 43.8% (inactive)

Question: How did the growth turn out when `O=C(Cc1ccc(Nc2ccnc(C(F)(F)F)c2)cc1)N/N=C/c1ccccc1O` was run?
Answer: 50.2% (inactive)

Question: `COc1ccc2nc(C)cc(Nc3ccccc3O)c2c1` was tested. Which growth did it give?
Answer: 35% (inactive)

Question: For `C[C@]12CCc3nc(Nc4ccc(O)cc4)sc3C1=CC[C@@H]1[C@@H]2CC[C@]2(C)/C(=N/NC(N)=S)CC[C@@H]12`, which growth is on record?
Answer: 9.89% (active)

Question: `CN(C)CCOc1nc2c3cccnc3cc(-c3cccc(Cl)c3)c2c2ncccc12` was tested. Which growth did it give?
Answer: 57.9% (inactive)

Question: Which growth does the source give for `Oc1[nH]c2ccccc2c1/C=c1/ccc2c(c1)N=C(c1ccc(C(F)(F)F)cc1)N=2` here?
Answer: 43.3% (inactive)

Question: How did the growth turn out when `COc1ccc(/C(=C\c2ccc3c(c2)OCO3)C(=O)Nc2nc3ccc(F)cc3s2)cc1OC` was run?
Answer: 97.1% (inactive)

Question: How did the growth turn out when `O=C(Nc1ccccc1Cl)Oc1ccc2ccccc2c1` was run?
Answer: 133% (inactive)

Question: How did the growth turn out when `Nc1nc2c(c3ncccc13)C(c1ccccc1)Cc1ncccc1-2` (stereo unspecified) was run?
Answer: 72.9% (inactive)

Question: With `COc1ccccc1NC(=O)OCC12COCN1COC2` as the molecule, how does the growth read?
Answer: 117% (inactive)

Question: Which growth does the source give for `COc1cc2c(cc1C)NC(=O)/C2=C\c1c[nH]c2ccccc12` here?
Answer: 94.6% (inactive)

Question: With `C=C(C)[C@@H]1CC[C@]2(C)[C@H](CC=C3[C@@H]4C[C@](C)(C(=O)N5CCN(C)CC5)CC[C@]4(C)CC[C@]32C)[C@@]1(C)CCC#N` as the molecule, how does the growth read?
Answer: 56.6% (inactive)

Question: How did the growth turn out when `COc1ccc(NC(=O)/C=C/c2ccc(Cl)c(Cl)c2)cn1` was run?
Answer: 67.1% (inactive)

Question: Which growth does the source give for `CC(C)c1[nH]ncc1-c1nc2ccc3[nH]ncc3c2c2c1CCCC2` here?
Answer: 27.4% (inactive)

Question: `COc1ccc(NC(=O)c2ccc(C(F)(F)F)nc2Nc2ccc(Cl)cc2C)cc1Cl` was tested. Which growth did it give?
Answer: 19% (inactive)

Question: How did the growth turn out when `NCCCOc1cc2ccccc2cc1C(=O)NCCCOc1cc2ccccc2cc1C(=O)Nc1ccc(Cl)cc1O` was run?
Answer: -39.8% (active)

Question: How did the growth turn out when `C/C=C(\C)C(C(=O)NC1CCCCC1)N(C(=O)C1CCc2cc(F)ccc2O1)c1ccc([N+](=O)[O-])cc1` (stereo unspecified) was run?
Answer: 90.1% (inactive)

Question: `O=C(Cn1nncc1CN1C(=O)CSC1=O)Nc1ccc(F)cc1` was tested. Which growth did it give?
Answer: 98.8% (inactive)

Question: For `CCC(C)C1NC(=O)c2nc(oc2-c2ccccc2)-c2csc(n2)-c2csc(n2)-c2nc(oc2C)-c2coc(n2)CNC(=O)C(C(C)CC)NC1=O` (stereo unspecified), which growth is on record?
Answer: -78.4% (active)

Question: How did the growth turn out when `C=CCn1c(C)nc2cc(Nc3nc(N4CCCC4)nc4nc[nH]c34)ccc21` was run?
Answer: -33.6% (active)

Question: With `Clc1ccc(Nc2ncnc3c2sc2ncccc23)cc1` as the molecule, how does the growth read?
Answer: 49.1% (inactive)

Question: How did the growth turn out when `Cc1ccc(NC(=O)c2nc(S(C)(=O)=O)oc2-c2ccc(F)cc2)cc1Nc1ccc2ncn(C)c(=O)c2c1` was run?
Answer: 66.3% (inactive)

Question: How did the growth turn out when `CCCCNCC(O)c1cc(-c2ccc(C(F)(F)F)cc2)nc(-c2ccc(C(F)(F)F)cc2)c1` (stereo unspecified) was run?
Answer: -31.2% (active)
